Our source for the Percent Effect values is ChEMBL document CHEMBL3988442, “University of Dundee, Small-Polar-MMV Screening Library” (2021).

This experiment addresses Shiga toxin 2 (Escherichia coli O157:H7) (UniProt P09385+P09386). The experiment in a line: E. coli 0.157:H7 Shiga Toxin SOP - stx2 screening assay. It counts as functional. Also on record: scale not given: direction of the effect not stated beside the values. The conditions noted are these: 30 µM.
With `CNC(=O)CSc1cnn(CC(=O)Nc2cccc(Cl)c2C)c(=O)c1Cl`, the Percent Effect was -8.91%.
To `c1cnc2c(C3CCN(Cc4ccsc4)CC3)n[nH]c2n1` belongs -14.5%.
The value for `COc1cc(CN(C(=O)Nc2cccnc2OC)C2CC2)ccc1O` was 11.9%.
To `CC(=O)NC(C)c1ccc(OCC2CC2)c(F)c1` (stereo not given) belongs 4.12%; to `CCc1nccn1C1CCCN(C(=O)c2ccc3nncn3c2)C1` (stereo not given), 7.36%.
As for `CC(C)COCC(NC(=O)c1cc[nH]n1)c1ccco1` (stereo not given), the Percent Effect is 9.69%.
To `OCCn1cc(CN2CCN(CCOCC(F)(F)F)CC2)cn1` belongs 27.3%.
To `CC(C)(C)c1ccc(C2(C(=O)NCCCS(C)(=O)=O)CC2)cc1` belongs -49.3%.
To `O=C(Cc1cccc(F)c1)NCCNCc1cccc(O)c1` belongs -12.7%; to `c1ccc(-c2noc(CN3CCOC(Cn4cccn4)C3)n2)nc1` (stereo not given), 11.3%.
In the case of `COC(=O)CCC(=O)N1CCc2[nH]nc(-c3ccc(F)c(F)c3)c2C1`, the Percent Effect was -11.9%.
The value for `Cc1nc(CN2CCCC2c2nc(C(C)C)no2)cs1` (stereo not given) was 12.9%; that for `CN(Cc1ccc(F)cc1)C(=O)CN1CCOC(Cn2cncn2)C1` (stereo not given) was -0.222%.
To `Cc1nccn1CCCC(=O)N1CCC(Nc2cccnn2)CC1` belongs -6.43%; to `CC(C(=O)Nc1cccc(N2CCCCC2)c1)n1cncn1` (stereo not given), 2.83%; to `Cc1csc([C@@H]2C[C@@H]3CCN(C(=O)c4ccnnc4)C[C@H]3O2)n1`, -6.67%.
The value for `O=C(NCc1ccc(-n2cncn2)nc1)c1ccc2c(c1)CCO2` was 12.9%; that for `O=C(CCN1CCCC1C1CCCCC1)N1CCc2sccc2C1` (stereo not given) was 8.04%; that for `O=c1nc(SCc2cccnc2)c2c(n1CCO)CCC2` was 13.4%.
With `Cn1c(C(F)(F)F)nn(CCNC(=O)NCc2ccccc2)c1=O`, the Percent Effect is -52.8%.
To `Cc1nc2c(c(N3CC=CC3)n1)CCN(Cc1ccoc1)CC2` belongs -69.4%.
To `Cn1cc(CC(=O)N2CCC(Nc3cccnn3)CC2)c2ccccc21` belongs -25.9%.
The value for `O=C1CC(c2ccsc2)c2c(n(C3CCOCC3)[nH]c2=O)N1` (stereo not given) was -30.3%; that for `Cc1nn(C)c(N(C)C)c1CNCC(O)COc1ccc(F)cc1` (stereo not given) was 8.48%.
For the molecule `CCN1CCN(C2CCN(Cc3nnc(C(C)(C)C)o3)CC2)C1=O`, the Percent Effect was 25.7%.
On to `Cc1noc(C)c1CCC(=O)N1CCN(CCn2cncn2)CC1`, for which the Percent Effect is -7.17%.
In the case of `CC(C)Sc1ncccc1C(=O)NCc1ccc(CS(C)(=O)=O)cc1`, the Percent Effect is 13.1%.
The value for `COc1cc(C)nc(N2CCN(C(=O)CCc3cscn3)CC2)n1` was -10.1%; that for `CCN(CC1CCOC1)C(=O)c1ccccc1N1CCOCC1` (stereo not given) was 23.4%.
As for `CC(Cn1cccn1)NC(=O)Nc1ccc(N(C)C)nc1` (stereo not given), the Percent Effect is -47.5%.
The value for `Cc1ccc(-c2nnc(CN3CCOC(Cn4cccn4)C3)o2)cc1` (stereo not given) was -10.3%; that for `Cc1nccc(N2CCC(=O)N(Cc3ccc(F)cc3)C(C(C)C)C2)n1` (stereo not given) was -4.25%.
In the case of `Cc1nc(C)n(CC2CCCCN2CC(=O)Nc2cccnc2)n1` (stereo not given), the Percent Effect came to 7.21%.
The value for `Cc1cccc(CN2CCC3(CCCN(C(=O)NC4CC4)C3)C2=O)n1` (stereo not given) was -5.22%; that for `COC(=O)c1sccc1S(=O)(=O)N1CCC(Oc2ncccc2Cl)CC1` was 4.83%.
To `NC[C@H]1CC[C@H](C(NC(=O)c2cccc(F)c2)c2ccccn2)CC1` (stereo not given in full) belongs -71.9%; to `COc1cc(C(=O)Nc2c(C)noc2C)ccc1C`, -5.89%; to `O=C(NCCc1coc(-c2ccc(F)cc2)n1)NC1CCC(O)CC1` (stereo not given), -24.9%.
To `CC(NC(=O)NCC1(N2CCCCC2)CCCCC1)c1nncn1C` (stereo not given) belongs 27.5%.
`CCc1c(C(=O)N2CCN(CC(N)=O)CC2)cnn1C(C)(C)C`: the Percent Effect is 2.77%.
